# Screening data (PubChem BioAssay)
# Rows were chosen to be rich in hits. Some 7.3% of all compounds tested hit in one or more screens of this group.
# ELG1 genotoxic = qHTS screen for small molecules that induce genotoxicity in human embryonic kidney (HEK293T) cells expressing luciferase-tagged ELG1. hit rate 1.3% among 330,000. AID 504466, 2011. Potency, µM (doses to about 46 µM), for the others: at the highest dose activity change, positive = activation, actives largely listed as activators. HEK293T ELG1-luciferase reporter, luminescence, 16 h; also: % of control where 0% means no effect; nearly all actives have a fitted effect of over 60% in size
#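 Luminescence read-out: rising ELG1-luciferase signal, reflecting elevated ELG1 protein under genetic stress, flags genotoxic compounds. Cells were treated for 16 hr at 37 °C before ONE-Glo detection.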
# FLuc counter = qHTS profiling assay for firefly luciferase inhibitor/activator using purifed enzyme and Km concentrations of substrates (counterscreen for miR-21 project); purified FLuc, Km substrates, luminescence inhibition; Potency, µM (titrated, usually from 57.5 µM), inactives show at the top dose activity change, negative = inhibition, actives largely listed as inhibitors; hit rate 6.9% among 360,000; AID 588342, 2011;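 also: plate controls were vehicle for no effect and reference inhibitor for full effect; nearly all actives have a fitted effect of over 55% in size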
# Target sequence (P08659 whole entry, looked up): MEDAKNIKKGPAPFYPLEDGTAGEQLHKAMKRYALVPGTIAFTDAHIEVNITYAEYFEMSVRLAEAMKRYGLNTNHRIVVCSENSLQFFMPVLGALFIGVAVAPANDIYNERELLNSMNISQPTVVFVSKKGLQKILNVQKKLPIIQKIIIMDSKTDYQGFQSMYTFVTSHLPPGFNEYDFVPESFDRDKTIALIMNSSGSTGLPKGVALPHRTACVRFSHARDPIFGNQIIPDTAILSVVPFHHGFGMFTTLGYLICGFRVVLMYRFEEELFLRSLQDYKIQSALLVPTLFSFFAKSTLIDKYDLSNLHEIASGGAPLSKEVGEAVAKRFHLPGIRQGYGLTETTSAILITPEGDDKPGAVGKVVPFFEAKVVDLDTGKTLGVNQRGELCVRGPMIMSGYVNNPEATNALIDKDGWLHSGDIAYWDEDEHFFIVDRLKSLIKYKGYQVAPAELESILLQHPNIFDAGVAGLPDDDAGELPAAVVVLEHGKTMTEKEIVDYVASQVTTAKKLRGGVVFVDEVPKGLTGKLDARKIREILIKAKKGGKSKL
#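 Purified P. pyralis luciferase, 10 nM final, with Km-level 10 uM D-luciferin and 10 uM ATP in 50 mM Tris acetate pH 7.5, 10 mM Mg acetate, 0.01% Tween-20, 0.05% BSA; 6-point qHTS titration about 60 µM downward; luminescence read.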
# SMN2 splice enh = qHTS Assay for Enhancers of SMN2 Splice Variant Expression; HEK293 SMN2-luciferase splicing reporter, luminescence, 30-36 h; Potency, µM (titrated, usually from 46.1 µM), inactives show at the highest dose activity change, positive = activation, usual class: activators; hit rate 2.8% among 210,000; AID 1458, 2008; also: % of control where 0% means no effect; nearly all actives have a fitted effect of over 55% in size
#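 HEK293 cells carry an SMN2 minigene-luciferase reporter in which exon 7 inclusion puts luciferase in frame. Cells were seeded at 2000 cells/well, attached for 10-12 hours, then exposed to compounds for 30-36 hours at 37C before ONE-Glo luminescence.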
# uPA generation = qHTS for Inhibitors of Cell Surface uPA Generation; Potency, µM (titrated, usually from 38.3 µM), for the others: top-dose activity change, negative = inhibition, actives largely listed as inhibitors; hit rate 0.31% among 330,000; cell surface uPA generation assay, qHTS; active = well fitted inhibition curve with a large enough effect; inconclusive = small, poorly fitted or top-dose-only effect; inactive = no such curve, though single readings can be large or run the other way; tested in mouse RAW 264.7 cells; also: % is scaled to controls: 0 for no effect and ±100 for the full control effect; nearly all actives have a fitted effect of over 55% in size
# NPC1 prom act = qHTS Assay for NPC1 Promoter Activators. Huh7 NPC1 promoter luciferase reporter, 24 h. Potency, µM (titrated, usually from 9.22 µM), for the others: at the highest dose activation, actives largely listed as activators. hit rate 2.4% among 320,000. AID 485313, 2010; also: % of control where 0% means no effect; nearly all actives have a fitted effect of over 60% in size
#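 Huh7 cells stably carrying NPC1 promoter–luciferase, plated in Opti-MEM with 10% FBS for 2 h, were exposed to compound in DMSO for 24 h at 37 °C; luciferase reagent was added for 10 min and luminescence read.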
# Rab9 promoter act = qHTS Assay for Rab9 Promoter Activators | Huh7 Rab9 promoter-luciferase reporter, luminescence, 24 h | hit rate 2.8% among 320,000 | Potency, µM (doses to about 9.22 µM), without a hit: top-dose activation, negative = inhibition, actives largely listed as activators | AID 485297, 2010; also: % of control where 0% means no effect; nearly all actives have a fitted effect of over 60% in size
#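 Huh7 reporter line, Rab9 promoter upstream of luciferase. Compound exposure 24 h at 37 °C in reduced-serum medium with 10% FBS. Read-out: luminescence.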
# Numbers without * were called inactive; ? = inconclusive; . = not tested or not shown; [ ] = another dose, or the depositor's remark. Unless noted, calls follow the shape of the dose curve; as a rule, active = well fitted curve in the direction sought with a large enough effect; inconclusive = small, poorly fitted or top-dose-only effect, or another doubt; inactive = no such curve, though single readings can be large; an effect the other way counts as inactive or inconclusive. Potency is read from the fitted curve at half-maximal effect.
SMILES,ELG1 genotoxic,FLuc counter,SMN2 splice enh,uPA generation,NPC1 prom act,Rab9 promoter act
CN1CCc2nc(NC(=O)c3cccc(OC(F)F)c3)sc2C1,?,11µM*,16%,-6%,24%,22%
O=C(NCCc1ccccc1)c1ccc(-c2ccccc2Cl)o1,17%,?,28%,5%,-2%,2%
COc1cc2c(cc1OC)C(COc1ccc3c(C)cc(=O)oc3c1)N(C(=O)CC(C)C)CC2 (centres undefined),.,0%,-5%,.,.,.
COc1cc(/C=N/Nc2ncnc3sc4c(c23)CCC4)ccc1O,?,2.4µM*,8%,-4%,1%,-2%
CSc1cccc(-n2cc(-c3ccc4c(c3)OCO4)[nH]c2=O)c1,?,21µM*,?,-14%,5%,?
CCOC(=O)c1cc(C(=O)OCC)cc(-n2cc(O)c(C(=O)OCC)n2)c1,0%,-1%,0%,.,0%,0%
COc1ncnc2sc(-c3ccccc3)cc12,?,12µM*,?,-2%,?,3.2µM*
O=C1CC(c2cccs2)Sc2nc3ccccc3n21 (centres undefined),?,3.4µM*,?,5%,-3%,0%
COc1cc(C(=O)NC2=NCCS2)cc(OC)c1OC,-1%,0%,?,-8%,2%,3%
CC1CCc2c(sc3nnn(Cc4ccc(F)cc4)c(=O)c23)C1 (centres undefined),.,1%,-7%,.,.,.
COc1ccc(CNC(=O)Nc2cn(CC(C)C)c(=O)c3ccccc23)cc1,.,0%,.,.,.,.
O=C(Nc1cccc(C(=O)N2CCOCC2)c1)c1ccccc1,1%,-12%,-1%,1%,8%,4%
CN=c1scc(-c2ccccc2F)n1/N=C/c1ccc(O)c(O)c1O,9%,0.76µM*,0.63µM*,-12%,?,?
O=c1c2sccc2nc(SCc2cc(=O)n3ccccc3n2)n1Cc1ccccn1,?,-3%,13µM*,.,?,4µM*
Cc1cccc(NC(=O)COC(=O)c2nn(C)c(=O)c3ccccc23)c1C,0%,.,.,-2%,.,.
CCc1ccc(-c2cnc3ccccc3n2)cc1NC(=O)CNC(=O)c1ccccc1,3.7µM*,2.7µM*,.,1%,3.5µM*,4µM*
CC[n+]1ccc(/C=C/c2ccc(N(C)C)cc2)c2ccccc21,-7%,24µM*,.,?,-38%,-61%
CSc1ccc(CCNC(=O)C2CCN(c3nc4ccccc4nc3C(F)(F)F)CC2)cc1,.,2%,.,.,.,.
C=CCn1cccc(C(=O)Nc2ccc(C)cc2)c1=O,?,11µM*,.,-9%,4.5µM*,2.8µM*
Cc1ccc(NC(=O)COC(=O)c2ccco2)cc1,4%,17µM*,.,4%,-2%,-1%
COc1cccc(CC(=O)Nc2ccc(S(=O)(=O)N3CCCCC3)cc2)c1,-2%,.,.,-5%,.,.
COC/C=C/C1=CC2=CC(=O)C(C)(OC(=O)c3ccc(Cl)nc3)C(=O)C2=CO1 (centres undefined),.,.,7%,.,.,.
CC(=O)c1cccc(Nc2nc(-c3cccnc3)cs2)c1,7%,11µM*,.,-8%,3.5µM*,?
Cc1ccccc1CSc1ccc(-c2ccc3c(c2)OCO3)nn1,?,7.6µM*,.,0%,24%,?
Cc1ccc(-c2csc(NC(=O)COC(=O)c3cccc(S(=O)(=O)N4CCOCC4)c3)n2)cc1,?,11µM*,.,-9%,3.2µM*,2.5µM*
SMILES,ELG1 genotoxic,FLuc counter,SMN2 splice enh,uPA generation,NPC1 prom act,Rab9 promoter act
COC(=O)c1cc(Nc2cc(C)nc3ncnn23)cc(C(=O)OC)c1,2%,5%,9%,18%,-1%,-1%
CC(=O)n1cc(/C=N/NC(=O)c2ccc([N+](=O)[O-])cc2)c2ccccc21,3%,6.7µM*,.,-14%,6%,11%
CCc1c(-c2ccccc2)nc2ccccc2c1C(=O)NC(C)c1ccccc1 (centres undefined),.,-3%,.,.,.,.
CC(C)OC(=O)c1cccc(NC(=O)c2ccccc2)c1,14%,13µM*,?,-9%,?,?
CCn1ncc(C(=O)Nc2cc(C)on2)c1C,8%,?,?,.,29%,?
Cc1ccc(C(=O)NC(=S)NNC(=O)c2ccccc2O)cc1,9%,?,.,-14%,1%,2%
COc1ccc(OC)c(NC(=O)Cn2cnc3ccc(S(=O)(=O)N4CCC(C)CC4)cc3c2=O)c1,.,-7%,-7%,.,.,.
O=C(c1cccc([N+](=O)[O-])c1)N1CCN(c2ccc(Nc3ccccc3)nn2)CC1,.,-1%,.,.,.,.
COc1ccccc1C(=O)NC(=O)Nc1cccc(Cl)c1,?,2.7µM*,.,4%,?,4µM*
Cc1ccc(Nc2nnc(SCC(=O)c3ccc(O)cc3O)s2)cc1,2%,11µM*,.,3%,-2%,-1%
Cn1c(=O)c2c(O)c(C=Nc3ccc(F)cc3)c(=O)n(C)c2n(C)c1=O,2%,0%,.,3%,-2%,-2%
CCCCOc1ccc(C(=O)NCC(=O)NC2CCCCC2)cc1,3%,3%,.,10%,-3%,2%
COCCn1c(C)cc(C(=O)COC(=O)c2ccccc2Br)c1C,0.21µM*,0.095µM*,.,2.5µM*,-7%,-11%
Cc1cc(C(=O)CSc2nncs2)c(C)n1Cc1ccco1,?,4.8µM*,3%,-12%,0.63µM*,0.71µM*
COc1cc(/C=N/n2cnc3c(sc4nc(C)cc(C)c43)c2=O)ccc1O,6%,-14%,.,1%,-3%,1%
Fc1ccccc1-n1ncc2c1ncn1nc(COc3ccc(Cl)cc3)nc21,.,0%,15%,.,.,.
O=C(Nc1cnc2ccccn2c1=O)c1ccc(Cl)cc1Cl,?,1.7µM*,1.6µM*,-4%,0.32µM*,0.28µM*
Cn1cc(CNC(=O)c2cc(-c3ccc(Br)cc3)nc3ccccc23)cn1,-10%,?,.,3%,8%,0%
O=C(Nc1ccccc1Cl)C(=O)c1cn(CC(=O)N2CCOCC2)c2ccccc12,?,0.38µM*,.,?,3.5µM*,2.5µM*
O=C(Nc1cccc2ncccc12)c1ccc(-c2ccc(Br)cc2)o1,-6%,11µM*,-21%,.,25%,6%
NC(N)=NC(N)=Nc1ccccc1 (tested in a mixture with another compound),.,.,-2%[9.22 µM],.,.,.
